The results in this text go back to PubChem BioAssay.

The source made the active and inactive calls.

Assay [1] is described as follows: small molecules captured by biotinylated probe aFSTL3 – biochemical, small-molecule microarray, fluorescence 635/667, stem cell growth factor project, primary screen (AID 1064).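 Note: measures binding of the biotinylated anti-FSTL3 antibody to printed compounds.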 The following applies: higher = more signal.
A short description of assay [2]: binders from COS7 lysate, DM2A8 probe, primary screen, torsin A project, cell lysate, small-molecule microarray, fluorescence 635/667 (AID 1065). The following applies: higher = more signal, COS7 lysate expressing mutant human TOR1A.
Assay [3] can be described thus: small molecules captured by biotinylated probe aFGF2 – biochemical, small-molecule microarray, fluorescence 635/667, stem cell growth factor project, primary screen (AID 1067).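 Note: measures binding of biotinylated aFGF2 protein to printed compounds on slides; z-score merges feature fluorescence and signal-to-noise across triplicate slides.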 The following applies: higher = more signal.
A short description of assay [4]: small molecules captured by biotinylated probe aFGF10 – biochemical, small-molecule microarray, fluorescence 635/667, stem cell growth factor project, primary screen (AID 1071).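 Note: score merges 667 nm spot intensity and signal to noise from triplicate slides.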 As to conditions: higher = more signal.
Assay [5] concerns the target Neurogenic locus notch homolog protein 2 (Homo sapiens) (UniProt Q04721). Put plainly: small molecules binding Notch2 protein – biochemical, small-molecule microarray, 635 nm fluorescence, stem cell growth factors, primary screen (AID 1073). The following applies: higher = more signal.
Assay [6] deals with Pro-neuregulin-1, membrane-bound isoform (Homo sapiens) (UniProt Q02297). Put plainly: small molecules binding neuregulin-1 protein – biochemical, small-molecule microarray, fluorescence 635/667, psychiatric disease protein project, primary screen (AID 1075).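 Note: score combines 667 nm spot fluorescence with signal to noise.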 As to conditions: NRG1 binding, 635 nm fluorescence, higher = more signal.
Pro-neuregulin-1, membrane-bound isoform (Homo sapiens), sequence (Q02297 whole entry, looked up, the tested form may be a part, canonical isoform): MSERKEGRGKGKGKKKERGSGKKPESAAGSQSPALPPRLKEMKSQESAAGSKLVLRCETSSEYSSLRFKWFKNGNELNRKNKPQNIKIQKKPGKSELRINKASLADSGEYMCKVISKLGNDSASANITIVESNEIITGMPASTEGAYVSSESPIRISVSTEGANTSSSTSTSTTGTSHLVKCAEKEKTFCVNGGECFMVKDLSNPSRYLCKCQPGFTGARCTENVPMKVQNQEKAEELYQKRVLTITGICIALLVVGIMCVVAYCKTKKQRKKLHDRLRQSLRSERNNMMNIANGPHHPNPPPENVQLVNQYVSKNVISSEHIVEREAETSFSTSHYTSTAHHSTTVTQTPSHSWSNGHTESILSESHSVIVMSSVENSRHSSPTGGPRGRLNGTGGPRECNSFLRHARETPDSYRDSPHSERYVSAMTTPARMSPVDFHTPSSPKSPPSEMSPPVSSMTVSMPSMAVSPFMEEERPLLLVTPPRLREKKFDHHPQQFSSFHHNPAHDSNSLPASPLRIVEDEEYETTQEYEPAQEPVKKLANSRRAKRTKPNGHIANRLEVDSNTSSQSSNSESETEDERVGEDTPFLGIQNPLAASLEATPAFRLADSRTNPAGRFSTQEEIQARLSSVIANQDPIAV
In assay [7] the test system is Neuregulin-1 EGF-like domain. Put plainly: small molecules binding NRG1 EGF domain – biochemical, small-molecule microarray, 635 nm fluorescence, primary screen (AID 1081).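 Note: binding of the protein to compounds printed on small-molecule microarray slides.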 As to conditions: higher = more signal.
The nature of assay [8]: FRG1 expression reporter modulators in myotubes – cell-based, C2C12 myotubes, firefly/Renilla luciferase, luminescence, FRG1 inhibition for FSHD, primary screen (AID 1084). As to conditions: FRG1 promoter luciferase, higher = more signal, called active from +8 up or from −8 down.
Assay [9] in a line: small molecules captured by biotinylated probe aFST – biochemical, small-molecule microarray, fluorescence 635/667, stem cell growth factor project, primary screen (AID 1086).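 Note: score merges 667 nm fluorescence with signal-to-noise of each printed compound spot.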 As to conditions: higher = more signal.
Assay [10] in a line: binders of probe aHhip on microarray, primary screen, stem cell growth factor project, biochemical, small-molecule microarray, fluorescence 635/667 (AID 1087).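 Note: score merges spot fluorescence at 667nm with spot signal to noise ratio.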 As to conditions: higher = more signal.
Assay [11] relates to PRMT1 (protein arginine N-methyltransferase 1). Put plainly: small molecules binding arginine methyltransferase PRMT1 – biochemical, small-molecule microarray, 635 nm fluorescence, primary screen (AID 1088).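 Note: binding of Prmt1 protein to compounds spotted on small-molecule microarray slides.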 The following applies: higher = more signal.
Assay [12] can be described thus: growth effects on S. cerevisiae YJM789 – YJM789 clinical isolate, OD600, 24 h, basal, primary screen (AID 1089).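 Note: growth of clinical yeast isolate S. cerevisiae YJM 789 seeded 1000 cells per well; test concentration not given here.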 As to conditions: higher = more signal, called active from +8 up or from −8 down.
The nature of assay [13]: S. pombe growth modifiers, basal conditions – strain 972, OD600, 24 h, no modulator, primary screen (AID 1090).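 Note: basal condition with compound alone and no growth modifier present; test concentration not given here.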 As to conditions: S. pombe 972 growth, higher = more signal, called active from +8 up or from −8 down.
Assay [14] is described as follows: budding yeast growth modifiers under rapamycin – strain BY4716, OD600, 96 h, primary screen (AID 1091). Note: test concentration not given here. The following applies: S. cerevisiae BY4716 + rapamycin, higher = more signal, called active from +8 up or from −8 down.
Assay [15] has as its target Torsin-1A-interacting protein 2 (Homo sapiens) (UniProt Q8NFQ8). Put plainly: small molecules binding lysate-expressed LULL1 – cell lysate, human LULL1 lysate, 635/667 nm fluorescence, primary screen (AID 1092).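 Note: probe is lysate of COS7 cells overexpressing human LULL1; score merges per-feature 667 nm fluorescence with signal-to-noise.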 As to conditions: small-molecule microarray, hLULL1 lysate binding, 635 nm fluorescence; higher = more signal.
Assay [16] in a line: optical density change of DRC41 E. coli – strain DRC41, OD650, 24 h, E. coli filamentation project, primary screen (AID 1093).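 Note: MC1000 strain lacking acrAB efflux and sulA so SOS filamentation is blocked; test concentration not given here.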 The following applies: E. coli DRC41 growth, higher = more signal, called active from +8 up or from −8 down.
Assay [17] is described as follows: probe aLefty2 binding to arrayed compounds – biochemical, biotinylated probe, 635/667 nm fluorescence, primary screen (AID 1094).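 Note: score merges spot fluorescence near 667 nm with spot signal-to-noise ratio.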 As to conditions: small-molecule microarray, higher = more signal.
The subject of assay [18] is Noggin (protein binding on small-molecule microarray). Put plainly: small molecules binding Noggin protein – biochemical, 635/667 nm fluorescence, primary screen (AID 1095).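 Note: score merges 667 nm feature fluorescence with signal to noise over triplicate slides.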 As to conditions: 635 nm fluorescence, higher = more signal.
The target of assay [19] is Neurogenic locus notch homolog protein 3 (Homo sapiens) (UniProt Q9UM47). Put plainly: small molecules binding NOTCH3 protein – biochemical, 635/667 nm fluorescence, primary screen (AID 1096). As to conditions: small-molecule microarray, 635 nm fluorescence, higher = more signal.
Neurogenic locus notch homolog protein 3 (Homo sapiens), sequence (Q9UM47 whole entry, looked up): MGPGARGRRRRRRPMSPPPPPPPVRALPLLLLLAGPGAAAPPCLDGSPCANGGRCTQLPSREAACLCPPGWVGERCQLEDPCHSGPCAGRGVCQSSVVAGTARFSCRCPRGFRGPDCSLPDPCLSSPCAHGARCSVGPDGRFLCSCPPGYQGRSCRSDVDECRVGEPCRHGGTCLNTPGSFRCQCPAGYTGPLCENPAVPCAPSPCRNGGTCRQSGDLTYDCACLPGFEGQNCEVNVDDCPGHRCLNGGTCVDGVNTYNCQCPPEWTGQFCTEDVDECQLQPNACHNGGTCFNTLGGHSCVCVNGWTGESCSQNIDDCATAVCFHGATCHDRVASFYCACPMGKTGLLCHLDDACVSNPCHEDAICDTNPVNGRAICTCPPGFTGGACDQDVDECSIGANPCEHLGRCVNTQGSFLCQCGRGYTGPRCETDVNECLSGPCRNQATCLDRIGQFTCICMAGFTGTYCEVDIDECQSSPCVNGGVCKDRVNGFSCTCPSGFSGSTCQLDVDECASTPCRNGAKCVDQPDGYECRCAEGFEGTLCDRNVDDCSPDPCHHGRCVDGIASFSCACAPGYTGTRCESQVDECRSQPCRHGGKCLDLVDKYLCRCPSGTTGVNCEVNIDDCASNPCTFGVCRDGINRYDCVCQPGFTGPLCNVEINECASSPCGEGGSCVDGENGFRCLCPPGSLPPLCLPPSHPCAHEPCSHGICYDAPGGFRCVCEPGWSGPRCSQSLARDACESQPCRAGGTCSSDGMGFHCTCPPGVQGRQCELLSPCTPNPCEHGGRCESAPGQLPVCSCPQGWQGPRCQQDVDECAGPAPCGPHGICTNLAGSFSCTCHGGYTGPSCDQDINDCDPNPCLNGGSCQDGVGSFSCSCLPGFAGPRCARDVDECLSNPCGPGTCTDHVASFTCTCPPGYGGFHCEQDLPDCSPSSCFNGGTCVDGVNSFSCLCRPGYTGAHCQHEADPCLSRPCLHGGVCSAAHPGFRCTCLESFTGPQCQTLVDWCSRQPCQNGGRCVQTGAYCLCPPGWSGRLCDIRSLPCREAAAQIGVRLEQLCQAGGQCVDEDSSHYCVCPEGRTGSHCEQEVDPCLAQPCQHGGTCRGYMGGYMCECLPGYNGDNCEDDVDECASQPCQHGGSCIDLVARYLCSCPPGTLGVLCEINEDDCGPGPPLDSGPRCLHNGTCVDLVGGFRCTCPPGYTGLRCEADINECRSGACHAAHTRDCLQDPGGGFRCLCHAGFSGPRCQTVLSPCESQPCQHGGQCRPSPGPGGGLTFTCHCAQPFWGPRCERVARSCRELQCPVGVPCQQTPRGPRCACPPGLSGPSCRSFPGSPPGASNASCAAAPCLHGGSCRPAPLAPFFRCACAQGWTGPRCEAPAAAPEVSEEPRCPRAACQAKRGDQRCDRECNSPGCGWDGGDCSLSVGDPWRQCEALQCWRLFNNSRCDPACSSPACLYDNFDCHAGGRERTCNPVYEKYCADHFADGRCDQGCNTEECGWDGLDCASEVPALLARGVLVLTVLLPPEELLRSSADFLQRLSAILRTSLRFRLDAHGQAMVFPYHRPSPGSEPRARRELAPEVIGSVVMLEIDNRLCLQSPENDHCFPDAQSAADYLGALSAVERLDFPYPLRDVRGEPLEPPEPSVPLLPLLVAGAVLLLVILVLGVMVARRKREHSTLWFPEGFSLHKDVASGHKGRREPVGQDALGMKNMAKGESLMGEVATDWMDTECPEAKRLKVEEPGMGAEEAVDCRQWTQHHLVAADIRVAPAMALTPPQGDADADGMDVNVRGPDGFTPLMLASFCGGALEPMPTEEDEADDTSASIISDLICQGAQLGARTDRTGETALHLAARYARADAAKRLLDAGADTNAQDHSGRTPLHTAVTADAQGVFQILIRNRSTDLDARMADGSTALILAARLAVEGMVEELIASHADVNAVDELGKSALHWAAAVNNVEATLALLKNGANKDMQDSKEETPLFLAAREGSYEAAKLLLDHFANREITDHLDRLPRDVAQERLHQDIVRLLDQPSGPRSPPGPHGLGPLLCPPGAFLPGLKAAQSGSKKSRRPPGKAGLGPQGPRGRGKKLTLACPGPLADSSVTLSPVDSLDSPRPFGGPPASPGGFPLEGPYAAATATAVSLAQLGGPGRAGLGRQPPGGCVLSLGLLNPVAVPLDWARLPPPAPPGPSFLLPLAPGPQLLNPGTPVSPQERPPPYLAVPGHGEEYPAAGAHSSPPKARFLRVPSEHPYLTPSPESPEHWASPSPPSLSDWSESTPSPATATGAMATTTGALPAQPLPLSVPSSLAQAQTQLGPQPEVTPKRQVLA
Assay [20] is described as follows: probe aEGFR binding to arrayed compounds – biochemical, biotinylated probe, 635/667 nm fluorescence, primary screen (AID 1097).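 Note: probe is a biotinylated anti-EGFR antibody binding compounds printed on slides; score combines fluorescence near 667 nm and signal to noise of each spot.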 The following applies: small-molecule microarray, higher = more signal.

Torsin-1A-interacting protein 2 (Homo sapiens), sequence (Q8NFQ8 whole entry, looked up): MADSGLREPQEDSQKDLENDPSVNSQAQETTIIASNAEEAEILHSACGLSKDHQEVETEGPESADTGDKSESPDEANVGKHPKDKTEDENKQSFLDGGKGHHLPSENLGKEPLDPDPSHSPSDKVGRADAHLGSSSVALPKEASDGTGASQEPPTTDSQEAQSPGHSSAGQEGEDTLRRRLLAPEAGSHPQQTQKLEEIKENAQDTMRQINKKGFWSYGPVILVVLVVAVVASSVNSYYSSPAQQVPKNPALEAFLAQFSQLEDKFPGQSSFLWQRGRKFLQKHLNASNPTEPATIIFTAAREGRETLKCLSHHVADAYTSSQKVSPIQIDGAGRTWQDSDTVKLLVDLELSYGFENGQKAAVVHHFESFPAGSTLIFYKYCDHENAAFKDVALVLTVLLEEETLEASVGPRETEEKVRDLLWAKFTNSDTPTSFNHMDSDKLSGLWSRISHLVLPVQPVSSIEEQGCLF

As for `COC(=O)[C@H]1O[C@@H](c2c(OC)c(OC)c(C)c(OC)c2OC)[C@H](C)[C@@H](O)[C@H]1C`, the composite z-score in assay [1] was -0.341; in assay [2], 0.499; in assay [3], 0.0066; in assay [4], 0.915; in [5], 1.06; in [6] it was 0.368. Moreover, the composite z-score in assay [7] is 0.741; in assay [9], 0.224; in [10], -0.0965; in [11] it was 1.03; in [15], 0.964; in [17], -0.0131. Also, the values for the composite z-score in [18], in assay [19] and in assay [20] were 0.585, 1.1 and 0.0821, respectively. The z-score was -0.204 (inactive) in assay [8]; 0.234 (inactive) in assay [12]; 0.346 (inactive) in assay [13]; -0.438 (inactive) in assay [14]; 0.196 (inactive) in assay [16].
As for `CCCNC(=O)OC[C@H]1O[C@H](CCON=Cc2ccc(C(=O)N3[C@H](c4ccc(C)cc4)[C@@H](C)CC[C@H]3C(=O)OC)cc2)C=C[C@@H]1Oc1ccc(OC)cc1`, the composite z-score was -0.52 in assay [1]; 0.304 in assay [2]; -0.173 in assay [3]; 0.335 in assay [4]; 0.458 in [5]; 0.448 in [6]. In addition, the composite z-score is 0.51 in [7]; 0.598 in assay [9]; -0.102 in [10]; 1.15 in [11]; 1.02 in assay [15]; -0.263 in assay [17]. Besides, the composite z-score in [18] is 1.03; in assay [19] it was 0.607; in assay [20] it was -0.307. For the same molecule, the z-score in assay [8] is 0.868 (inactive); in assay [12], 0.0299 (inactive); in assay [13], 1.68 (inactive); in [14] it was 1.25 (inactive); in assay [16], 0.215 (inactive).
For the molecule `CCCNC(=O)OC[C@H]1O[C@H](CCON=C(C)CCC(=O)OC[C@H]2O[C@H](c3ccccc3)C=C[C@@H]2Oc2ccc(OC)cc2)C=C[C@@H]1Oc1ccc(OC)cc1`, the composite z-score in assay [1] is -0.302; in assay [2] it was 0.21; in [3], -0.127; in assay [4] it was -0.178; in assay [5], -0.843; in assay [6], -0.311. Besides, the composite z-score was -0.731 in assay [7]; 0.0494 in assay [9]; -0.0618 in assay [10]; -1.37 in assay [11]; -1.09 in assay [15]; -0.0982 in assay [17]. The composite z-score in assay [18] is -0.184; in assay [19], -0.619; in [20], -0.042. Besides, the z-score in assay [8] was 0.862 (inactive); in assay [12], -1.66 (inactive); in assay [13] it was 0.702 (inactive); in assay [14], -0.59 (inactive); in [16], 0.0967 (inactive).
As to `C#CCCCON=C1C[C@@H](O)[C@@H](O)[C@@H]2[C@@H]3C(=O)N(C(C)(C)C)C(=O)[C@@H]3CC[C@@H]12`, the composite z-score was 2.02 in assay [1]; 0.0189 in [2]; -0.0468 in [3]; -0.0755 in assay [4]; -0.707 in [5]; -0.107 in [6]. The composite z-score in assay [7] is -0.117; in [9], 0.987; in [10] it was -0.0645; in assay [11], -0.227; in assay [15], 0.148; in assay [17], 0.502. Also, the composite z-score in assay [18] is -1.11; in assay [19] it was -1.07; in assay [20], -0.106. Moreover, the z-score is -0.305 (inactive) in [8]; 0.266 (inactive) in [12]; 0.0546 (inactive) in [13]; 0.934 (inactive) in assay [14]; -0.131 (inactive) in assay [16].
Consider `CON=CC[C@@H]1C=C[C@H](OC(C)=O)[C@@H](COC(C)=O)O1`, for which the composite z-score in [1] was -0.043; in [2], 0.0682; in assay [3] it was -0.0006; in assay [4], 0.119; in assay [5], 0.255; in assay [6], -0.189. For the same molecule, the composite z-score in assay [7] was -0.686; in assay [9] it was 0.143; in assay [10] it was 0.151; in assay [11] it was 0.0622; in [15], 0.172; in [17], 0.253. In addition, the composite z-score is 0.532 in [18], -0.0592 in assay [19] and -0.184 in [20]. For the same molecule, the z-score in assay [8] is 0.41 (inactive); in assay [12], 0.586 (inactive); in [13], 0.141 (inactive); in [14], 0.35 (inactive); in assay [16] it was -0.0614 (inactive).
